Results on four molecules are retold here after PubChem BioAssay (EPA / NIEHS).

Activity calls are given as the source filed them. The calls were made as follows: active = hit-call score of the fitted dose curve at least 0.9, where 1 is the maximum; inactive = score below 0.9.

Read-out in experiment [1]: Cyclin D1 (CCND1), CCND1 (gene 595)
Put plainly: LTEA_HepaRG_CCND1: Life Technologies and Expression Analysis (LTEA) Assay for Cyclin D1 (CCND1) using HepaRG (AID 2283451).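 As to AC50: TaqMan qRT-PCR transcript level normalised to ACTB GAPDH and POLR2A housekeeping genes.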 The conditions noted are these: mRNA level, 48 h; actives raise or lower the signal. The procedure, abridged:
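Differentiated human HepaRG cells in serum-free induction medium were exposed 48 h to eight half-log concentrations up to 100 uM in 0.5% DMSO; mRNA quantified by TaqMan qRT-PCR, normalized to ACTB, GAPDH, POLR2A, fitted bidirectionally versus DMSO.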

Read-out in experiment [2]: catalase (CAT), CAT (gene 847)
Put plainly: LTEA_HepaRG_CAT: Life Technologies and Expression Analysis (LTEA) Assay for catalase (CAT) using HepaRG (AID 2283452). Particulars: mRNA level, 48 h; actives raise or lower the signal. The procedure, abridged:
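HepaRG cells in serum-free induction medium, 0.5% DMSO vehicle, exposed 48 h in duplicate over 8 half-log concentrations from 100 uM. CAT mRNA measured by qRT-PCR, normalized to ACTB, GAPDH, POLR2A; bidirectional fit versus DMSO.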

Read-out in experiment [3]: flavin-containing dimethylaniline monooxygenases 3 (FMO3), FMO3 (gene 2328)
The experiment can be described thus: LTEA_HepaRG_FMO3: Life Technologies and Expression Analysis (LTEA) Assay for flavin-containing dimethylaniline monooxygenases 3 (FMO3) using HepaRG (AID 2283453). The conditions noted are these: mRNA level, 48 h; actives raise or lower the signal. The procedure, abridged:
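HepaRG, 48 h exposure, 8-pt half-log series from 100 uM, 0.5% DMSO vehicle, duplicates; FMO3 transcript by Fluidigm TaqMan qRT-PCR, housekeeping-normalized; gain/loss fit vs DMSO.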

Read-out in experiment [4]: Cytochrome P450 (CYP1A1), CYP1A1 (gene 1543)
The experiment can be described thus: LTEA_HepaRG_CYP1A1: Life Technologies and Expression Analysis (LTEA) Assay for Cytochrome P450 (CYP1A1) using HepaRG (AID 2283454). Particulars: mRNA level, 48 h; actives raise or lower the signal. The method in brief:
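Differentiated HepaRG cells in serum-free induction medium were exposed in duplicate for 48 h to eight half-log concentrations up to 100 uM in 0.5% DMSO. CYP1A1 mRNA was quantified by TaqMan qRT-PCR, normalized to ACTB, GAPDH and POLR2A.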

Read-out in experiment [5]: CFLAR gene, CFLAR (gene 8837)
Put plainly: LTEA_HepaRG_CFLAR: Life Technologies and Expression Analysis (LTEA) Assay for CFLAR gene using HepaRG (AID 2283455). Particulars: mRNA level, 48 h; actives raise or lower the signal. The procedure, abridged: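 Differentiated HepaRG cells in serum-free induction medium were exposed 48 h in duplicate to eight half-log concentrations up to 100 uM in 0.5% DMSO; mRNA measured by TaqMan qRT-PCR, normalized to ACTB, GAPDH, POLR2A; bidirectional fitting versus DMSO.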

Read-out in experiment [6]: Forkhead box O1 (FOXO1), FOXO1 (gene 2308)
The experiment can be described thus: LTEA_HepaRG_FOXO1: Life Technologies and Expression Analysis (LTEA) Assay for Forkhead box O1 (FOXO1) using HepaRG (AID 2283456). Particulars: mRNA level, 48 h; actives raise or lower the signal. The procedure, abridged: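 Differentiated HepaRG cells, in serum-free induction medium with 0.5% DMSO, exposed 48 h in duplicate to 8-point half-log series from 100 uM. FOXO1 mRNA measured by TaqMan qRT-PCR, normalized to ACTB, GAPDH, POLR2A; bidirectional fit versus DMSO.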

Read-out in experiment [7]: growth arrest and DNA damage 45 (GADD45A), GADD45A (gene 1647)
The experiment can be described thus: LTEA_HepaRG_GADD45A: Life Technologies and Expression Analysis (LTEA) Assay for growth arrest and DNA damage 45 (GADD45A) using HepaRG (AID 2283458). Particulars: mRNA level, 48 h; actives raise or lower the signal. The procedure, abridged: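 Human HepaRG liver cells are treated in duplicate for 48 h with chemicals in 0.5% DMSO, highest concentration 100 uM. Expression is read by qRT-PCR and analyzed in both directions against vehicle.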

Read-out in experiment [8]: Forkhead box O3 (FOXO3), FOXO3 (gene 2309)
Put plainly: LTEA_HepaRG_FOXO3: Life Technologies and Expression Analysis (LTEA) Assay for Forkhead box O3 (FOXO3) using HepaRG (AID 2283459). The conditions noted are these: mRNA level, 48 h; actives raise or lower the signal. The method in brief: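 Differentiated human HepaRG cells, 48 h post-plating, exposed in duplicate for 48 h in serum-free induction medium; 8-point half-log series from 100 uM in 0.5% DMSO. FOXO3 mRNA by TaqMan qRT-PCR, normalized to ACTB/GAPDH/POLR2A; bidirectional fit versus DMSO.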

Read-out in experiment [9]: growth arrest and DNA damage 45 (GADD45B), GADD45B (gene 4616)
The experiment can be described thus: LTEA_HepaRG_GADD45B: Life Technologies and Expression Analysis (LTEA) Assay for growth arrest and DNA damage 45 (GADD45B) using HepaRG (AID 2283461). Particulars: mRNA level, 48 h; actives raise or lower the signal. The method in brief: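 Differentiated HepaRG cells, plated 48 h then switched to serum-free induction medium, were exposed 48 h in duplicate to eight half-log concentrations from 100 uM in 0.5% DMSO; mRNA quantified by qRT-PCR, normalized to ACTB/GAPDH/POLR2A, bidirectional fit versus DMSO.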

Read-out in experiment [10]: ABC Transporter (ABCB11), ABCB11 (gene 8647)
The experiment can be described thus: LTEA_HepaRG_ABCB11: Life Technologies and Expression Analysis (LTEA) Assay for ABC Transporter (ABCB11) using HepaRG (AID 2283463). Particulars: mRNA level, 48 h; actives raise or lower the signal. The method in brief:
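Differentiated human HepaRG cells in serum-free induction medium, dosed in duplicate for 48 h. Eight-point half-log series from 100 uM in 0.5% DMSO; ABCB11 mRNA by qRT-PCR, normalized to ACTB, GAPDH, POLR2A, fitted bidirectionally versus DMSO.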

Read-out in experiment [11]: ABC Transporter (ABCC2), ABCC2 (gene 1244)
Put plainly: LTEA_HepaRG_ABCC2: Life Technologies and Expression Analysis (LTEA) Assay for ABC Transporter (ABCC2) using HepaRG (AID 2283464). Particulars: mRNA level, 48 h; actives raise or lower the signal. The method in brief:
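HepaRG cells were plated 48 h, switched to serum-free induction medium, then exposed in duplicate for 48 h to 8 concentrations (top 100 uM, half-log steps, 0.5% DMSO). ABCC2 mRNA was measured by qRT-PCR normalized to ACTB/GAPDH/POLR2A; bidirectional fitting versus DMSO.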

Read-out in experiment [12]: Broad substrate specificity ATP-binding cassette transporter ABCG2 (Homo sapiens) (UniProt Q9UNQ0)
Put plainly: LTEA_HepaRG_ABCG2: Life Technologies and Expression Analysis (LTEA) Assay for ABC Transporter (ABCG2) using HepaRG (AID 2283465). The conditions noted are these: mRNA level, 48 h; actives raise or lower the signal. The method in brief:
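Differentiated HepaRG cells were exposed for 48 h in serum-free induction medium to 8 half-log concentrations, top 100 uM, in 0.5% DMSO. ABCG2 mRNA was measured by qRT-PCR, normalized to ACTB, GAPDH and POLR2A, with bidirectional fitting versus DMSO.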

Read-out in experiment [13]: ATP-citrate lyase (ACLY), ACLY (gene 47)
Put plainly: LTEA_HepaRG_ACLY: Life Technologies and Expression Analysis (LTEA) Assay for ATP-citrate lyase (ACLY) using HepaRG (AID 2283466). The conditions noted are these: mRNA level, 48 h; actives raise or lower the signal. The method in brief: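 Differentiated HepaRG cells exposed 48 h in serum-free induction medium to eight half-log concentrations up to 100 uM in 0.5% DMSO, duplicates. Transcript measured by Fluidigm TaqMan qRT-PCR, normalized to ACTB, GAPDH, POLR2A; bidirectional fit versus DMSO.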

Read-out in experiment [14]: Peroxisomal acyl-coenzyme A oxidase 1 (ACOX1) gene, ACOX1 (gene 51)
Put plainly: LTEA_HepaRG_ACOX1: Life Technologies and Expression Analysis (LTEA) Assay for Peroxisomal acyl-coenzyme A oxidase 1 (ACOX1) gene using HepaRG (AID 2283467). The conditions noted are these: mRNA level, 48 h; actives raise or lower the signal. The method in brief:
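HepaRG cells, plated 48 h then switched to serum-free induction medium, were exposed in duplicate for 48 h to 8-point half-log concentrations up to 100 uM in 0.5% DMSO. ACOX1 mRNA was measured by qRT-PCR, normalized to ACTB/GAPDH/POLR2A, and fitted bidirectionally versus DMSO.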

Read-out in experiment [15]: Alkaline Phosphatase, Placental (ALPP) gene, ALPP (gene 250)
Put plainly: LTEA_HepaRG_ALPP: Life Technologies and Expression Analysis (LTEA) Assay for Alkaline Phosphatase, Placental (ALPP) gene using HepaRG (AID 2283468). Particulars: mRNA level, 48 h; actives raise or lower the signal. The method in brief: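 Differentiated human HepaRG cells were plated and cultured 48 h, then exposed in duplicate for 48 h in serum-free induction medium to eight half-log concentrations from 100 uM in 0.5% DMSO. ALPP mRNA was measured by TaqMan qRT-PCR, normalized to ACTB, GAPDH, POLR2A.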

Read-out in experiment [16]: Bcl-2 (BAD) gene, BAD (gene 572)
Put plainly: LTEA_HepaRG_BAD: Life Technologies and Expression Analysis (LTEA) Assay for Bcl-2 (BAD) gene using HepaRG (AID 2283469). Particulars: mRNA level, 48 h; actives raise or lower the signal. The procedure, abridged:
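Differentiated HepaRG cells were exposed in duplicate in 0.5% DMSO for 48 h to eight-point half-log concentrations up to 100 uM. BAD mRNA was measured by Fluidigm TaqMan qRT-PCR, normalized to ACTB, GAPDH and POLR2A, and fitted bidirectionally against DMSO.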

Read-out in experiment [17]: Bcl-2 (BAX) gene, BAX (gene 581)
Put plainly: LTEA_HepaRG_BAX: Life Technologies and Expression Analysis (LTEA) Assay for Bcl-2 (BAX) gene using HepaRG (AID 2283470). The conditions noted are these: mRNA level, 48 h; actives raise or lower the signal. The method in brief: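 Concentration-response endpoint fitted in both directions relative to 0.5% DMSO vehicle. Human HepaRG cultures receive test chemicals for 48 h at up to 100 uM; BAX mRNA is quantified by qRT-PCR against housekeeping genes.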

The nature of experiment [18]: CEETOX_H295R_TESTO: CeeTox H295R High-throughput Steroidogenesis Assay for Testosterone (TESTO) (AID 2283457).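 Also: cells exposed to chemicals for 48 h before medium collection.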 The conditions noted are these: actives raise or lower the signal. The procedure, abridged: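 H295R human adrenal cells in DMEM/F12 with ITS+ and Nu-Serum, exposed to chemicals for 48 h. Testosterone in medium measured by MTBE extraction, reverse-phase HPLC-MS/MS; bidirectional fit versus DMSO baseline. MTT viability checked in same wells.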

Read-out in experiment [19]: ABC Transporter (ABCC3), ABCC3 (gene 8714)
Put plainly: LTEA_HepaRG_ABCC3: Life Technologies and Expression Analysis (LTEA) Assay for ABC Transporter (ABCC3) using HepaRG (AID 2283462). Particulars: mRNA level, 48 h; actives raise or lower the signal. The procedure, abridged:
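HepaRG cells in serum-free induction medium were exposed for 48 h in duplicate to 8-point half-log concentrations topping at 100 uM in 0.5% DMSO. ABCC3 mRNA was measured by qRT-PCR normalized to ACTB, GAPDH and POLR2A, with bidirectional fitting versus DMSO.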

Chain of Broad substrate specificity ATP-binding cassette transporter ABCG2 (Homo sapiens) (Q9UNQ0 whole entry, looked up): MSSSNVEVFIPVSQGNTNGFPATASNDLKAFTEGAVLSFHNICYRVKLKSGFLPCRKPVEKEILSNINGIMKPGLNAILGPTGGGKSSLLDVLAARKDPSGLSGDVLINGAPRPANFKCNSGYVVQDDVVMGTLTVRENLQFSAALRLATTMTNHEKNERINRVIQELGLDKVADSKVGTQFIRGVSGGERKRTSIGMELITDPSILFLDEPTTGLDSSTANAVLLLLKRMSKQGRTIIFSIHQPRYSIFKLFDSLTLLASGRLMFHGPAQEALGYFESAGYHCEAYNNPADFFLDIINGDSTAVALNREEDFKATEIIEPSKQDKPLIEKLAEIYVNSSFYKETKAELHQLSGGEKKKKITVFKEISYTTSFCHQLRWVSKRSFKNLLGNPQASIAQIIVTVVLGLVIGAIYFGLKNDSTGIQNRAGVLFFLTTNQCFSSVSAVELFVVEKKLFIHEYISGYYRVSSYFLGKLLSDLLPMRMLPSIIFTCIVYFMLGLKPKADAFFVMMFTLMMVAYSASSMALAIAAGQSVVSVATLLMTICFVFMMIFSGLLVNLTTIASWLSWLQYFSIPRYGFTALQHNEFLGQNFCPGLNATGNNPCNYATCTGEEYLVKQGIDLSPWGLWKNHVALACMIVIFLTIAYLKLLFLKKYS

With `Cc1cc(CCN2CCN(c3nsc4ccccc34)CC2)cc2c1NC(=O)CC2(C)C`, the outcome in experiment [1], in experiment [5], in experiment [6], in experiment [7], in experiment [8] and in [9] was inactive. For the same molecule, the result in [13] and in [16] was inactive. Besides, the AC50 in experiment [2] was 73.4 µM (active); in [3], 77.8 µM (active); in experiment [4], 7.65 µM (active); in experiment [10], 74.7 µM (active); in experiment [11], 85.1 µM (active); in experiment [12], 32 µM (active). Besides, the half-maximal activity concentration (AC50) is 75.2 µM (active) in experiment [14], 50 µM (active) in [15] and 93 µM (active) in experiment [17].

With `CC[C@H](c1ccc(O)cc1)[C@@H](CC)c1ccc(O)cc1`, the AC50 in experiment [1] is 77 µM (active); in experiment [2], 78.4 µM (active); in experiment [3], 79.9 µM (active); in experiment [5], 75.7 µM (active); in experiment [6] it was 78.5 µM (active); in [7] it was 77 µM (active). Besides, the concentration at half-maximal activity (AC50) was 66.9 µM (active) in experiment [9], 94.4 µM (active) in [11], 83.9 µM (active) in experiment [13] and 77.8 µM (active) in [14]. The call in [4], in [8], in experiment [10], in experiment [12], in [16] and in experiment [17] was inactive.

As for `O=c1c(-c2ccc(O)cc2)coc2cc(O)ccc12`, the outcome in experiment [2], in experiment [3], in experiment [4], in experiment [5], in experiment [6] and in experiment [7] was inactive. Moreover, the molecule was called inactive in [8], in [9], in experiment [10], in experiment [11], in experiment [12] and in experiment [13]. The molecule was called inactive in experiment [14], in experiment [15], in experiment [16] and in experiment [17]. The AC50 in experiment [18] was 16.4 µM (active).

Take `OCCC(F)(F)C(F)(F)C(F)(F)C(F)(F)C(F)(F)C(F)(F)C(F)(F)C(F)(F)F`: the outcome in experiment [1], in experiment [2], in [3], in [4], in experiment [5] and in [6] was inactive. The molecule was called inactive in experiment [7], in experiment [8], in experiment [9], in [19], in experiment [10] and in experiment [11]. The result in experiment [12], in experiment [13], in experiment [14], in experiment [16] and in experiment [17] was inactive.

A word on the AC50: it is the concentration at which the activity in the assay is half-maximal.
